PubChem BioAssay (EPA / NIEHS)
Results filed as inconclusive are left out. The source made the active and inactive calls. The calls were made as follows, unless noted: active = hit-call score of the fitted dose curve at least 0.9, where 1 is the maximum; inactive = score below 0.9.

What was measured:
[1] = ATG_M_32_TRANS: Attagene TRANS-FACTORIAL HepG2 Assay for M32 Transcription Factor (Internal Marker) (AID 2282984; active = hit-call score of the fitted dose curve at least 0.9, where 1 is the maximum;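 also: transcript level of a background control reporter unit measured by RT-PCR and capillary electrophoresis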); conditions: HepG2 Attagene TRANS M32 internal marker reporter
Outline: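 Fluorescence-detected mRNA induction, HepG2 liver cells, 24 h after dosing. Multiple GAL4-UAS reporter units introduced by transient transfection; background-control endpoint analysed for gain of signal against DMSO.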

[2] = molecular target: Transcriptional activator Myb (Homo sapiens) (UniProt P10242); assay: ATG_Myb_CIS: Attagene CIS-FACTORIAL HepG2 Assay for human Myeloblastosis (Myb) Proto-Oncogene Transcription Factor (AID 2282986); conditions: HepG2 Attagene CIS-FACTORIAL Myb reporter transcription; actives raise or lower the signal
Outline: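 Transiently transfected HepG2 cells carrying a multiplexed cis-promoter reporter set report endogenous Myb activity after 24 h compound exposure. Reporter mRNA is read by RT-PCR with capillary electrophoresis of fluorescent products, fitted bidirectionally against DMSO.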

[3] = molecular target: Nuclear respiratory factor 1 (Homo sapiens) (UniProt Q16656); assay: ATG_NRF1_CIS: Attagene CIS-FACTORIAL HepG2 Assay for human Nuclear Respiratory Factor 1 (NRF1) Orphan Gene (AID 2282987); conditions: HepG2 NRF1 cis-element reporter, Attagene multiplex; actives raise or lower the signal
Outline: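 HepG2 cells transiently transfected with multiple cis-regulated reporter units, exposed 24 h. Reporter mRNAs measured by RT-PCR, fluorescent labelling, HpaI digestion and capillary electrophoresis; bidirectional fitting against DMSO.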

[4] = ATG_NFI_CIS: Attagene CIS-FACTORIAL HepG2 Assay for human Nuclear Factor I (NFI) (AID 2282989); conditions: HepG2 cis-regulatory reporter, NFI response element transcription; actives raise or lower the signal
Outline: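 After transient transfection of HepG2 with cis-promoter reporter constructs and 24 h dosing, RNA is reverse-transcribed, amplified, 6-FAM end-labelled and HpaI-digested before capillary analysis. Bidirectional curve fitting against DMSO.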

[5] = molecular target: Hepatocyte nuclear factor 4-alpha (Homo sapiens) (UniProt P41235); assay: ATG_HNF4a_TRANS: Attagene TRANS-FACTORIAL HepG2 Assay for human Hepatocyte Nuclear Factor 4 alpha (HNF4a) (AID 2282982; active = hit-call score of the fitted dose curve at least 0.9, where 1 is the maximum); conditions: HepG2 HNF4a transactivation reporter, mRNA readout
Outline: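 Using HepG2 liver cells transfected with GAL4-UAS reporter units, chemical-induced mRNA increases were assessed after 24 hours. Fluorescent RT-PCR fragments were separated by capillary electrophoresis and compared with DMSO negative controls.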

[6] = ATG_M_06_TRANS: Attagene TRANS-FACTORIAL HepG2 Assay for M06 Transcription Factor (Internal Marker) (AID 2282983; active = hit-call score of the fitted dose curve at least 0.9, where 1 is the maximum;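 also: reporter transcript level by RT-PCR then capillary electrophoresis fluorescence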); conditions: HepG2 Attagene TRANS M06 internal marker reporter
Outline: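 Multi-reporter-transfected HepG2, 24 h treatment; reporter transcripts quantified via RT-PCR, primer-extension labelling and CE. DMSO-normalized gain-of-signal fit.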

[7] = molecular target: Nuclear receptor subfamily 4 group A member 2 (Homo sapiens) (UniProt P43354); assay: ATG_NURR1_TRANS: Attagene TRANS-FACTORIAL HepG2 Assay for human Nuclear Receptor Related Protein 1 (NURR1) (AID 2282985; active = hit-call score of the fitted dose curve at least 0.9, where 1 is the maximum); conditions: HepG2 Attagene TRANS reporter, mRNA readout
Outline: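 Chimeric NR-Gal4 proteins were expressed in human HepG2 cells bearing GAL4-UAS reporter units, and induced reporter mRNA was quantified 24 h post-dosing by RT-PCR and capillary electrophoresis.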

[8] = molecular target: Oxysterols receptor LXR-beta (Homo sapiens) (UniProt P55055); assay: ATG_LXRb_TRANS: Attagene TRANS-FACTORIAL HepG2 Assay for human Liver X Receptor beta (LXRb) (AID 2282981; active = hit-call score of the fitted dose curve at least 0.9, where 1 is the maximum); conditions: HepG2 Attagene TRANS GAL4-LXRb reporter, mRNA
Outline: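 Liver-derived HepG2 cells transfected with Gal4-responsive reporters were dosed for 24 h. Activation was scored as rise in reporter mRNA, by RT-PCR and capillary electrophoresis, above DMSO baseline.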

Sequence of Transcriptional activator Myb (Homo sapiens) (P10242 whole entry, looked up): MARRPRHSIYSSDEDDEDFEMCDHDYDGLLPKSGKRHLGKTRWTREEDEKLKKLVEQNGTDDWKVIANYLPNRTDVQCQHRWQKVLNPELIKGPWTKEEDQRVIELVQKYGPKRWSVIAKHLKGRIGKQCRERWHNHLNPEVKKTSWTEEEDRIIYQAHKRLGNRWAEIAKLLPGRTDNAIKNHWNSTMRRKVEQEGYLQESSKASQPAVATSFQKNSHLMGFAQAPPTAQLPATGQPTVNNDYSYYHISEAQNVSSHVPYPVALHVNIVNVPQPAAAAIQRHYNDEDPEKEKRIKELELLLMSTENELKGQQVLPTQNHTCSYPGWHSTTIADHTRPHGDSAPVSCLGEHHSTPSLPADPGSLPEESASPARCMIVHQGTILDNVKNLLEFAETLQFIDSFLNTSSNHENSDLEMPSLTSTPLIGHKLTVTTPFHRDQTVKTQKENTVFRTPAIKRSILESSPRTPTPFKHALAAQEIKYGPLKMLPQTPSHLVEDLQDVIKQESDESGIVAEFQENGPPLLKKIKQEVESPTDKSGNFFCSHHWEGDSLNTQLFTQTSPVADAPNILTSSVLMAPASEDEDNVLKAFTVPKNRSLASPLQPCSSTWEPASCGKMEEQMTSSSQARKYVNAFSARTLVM
Sequence of Nuclear respiratory factor 1 (Homo sapiens) (Q16656 whole entry, looked up): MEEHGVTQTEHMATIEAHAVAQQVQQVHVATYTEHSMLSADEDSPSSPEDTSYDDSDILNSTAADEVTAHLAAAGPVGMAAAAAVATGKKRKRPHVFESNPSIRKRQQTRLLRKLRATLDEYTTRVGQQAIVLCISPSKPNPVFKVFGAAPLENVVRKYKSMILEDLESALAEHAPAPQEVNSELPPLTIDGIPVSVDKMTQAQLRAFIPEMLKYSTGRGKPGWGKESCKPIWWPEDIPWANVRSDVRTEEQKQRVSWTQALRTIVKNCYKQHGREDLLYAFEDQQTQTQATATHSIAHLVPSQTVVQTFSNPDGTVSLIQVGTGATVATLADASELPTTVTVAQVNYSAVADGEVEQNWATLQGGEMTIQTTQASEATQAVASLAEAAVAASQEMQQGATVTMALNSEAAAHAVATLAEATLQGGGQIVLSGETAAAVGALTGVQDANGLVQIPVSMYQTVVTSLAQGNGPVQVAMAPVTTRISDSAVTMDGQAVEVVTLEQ
Sequence of Hepatocyte nuclear factor 4-alpha (Homo sapiens) (P41235 whole entry, looked up, the tested form may be a part): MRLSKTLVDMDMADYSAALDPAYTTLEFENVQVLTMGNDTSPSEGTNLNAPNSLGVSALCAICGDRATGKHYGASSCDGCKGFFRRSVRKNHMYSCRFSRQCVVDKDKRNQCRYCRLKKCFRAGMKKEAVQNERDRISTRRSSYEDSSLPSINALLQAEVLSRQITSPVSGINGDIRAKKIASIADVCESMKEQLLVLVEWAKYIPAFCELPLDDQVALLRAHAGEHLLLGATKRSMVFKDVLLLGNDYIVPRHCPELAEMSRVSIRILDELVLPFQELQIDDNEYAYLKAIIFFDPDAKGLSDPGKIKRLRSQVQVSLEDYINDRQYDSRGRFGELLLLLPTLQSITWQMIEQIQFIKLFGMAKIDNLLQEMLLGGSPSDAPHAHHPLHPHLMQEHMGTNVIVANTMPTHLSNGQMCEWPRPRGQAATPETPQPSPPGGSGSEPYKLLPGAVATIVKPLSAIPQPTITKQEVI
Sequence of Nuclear receptor subfamily 4 group A member 2 (Homo sapiens) (P43354 whole entry, looked up, the tested form may be a part): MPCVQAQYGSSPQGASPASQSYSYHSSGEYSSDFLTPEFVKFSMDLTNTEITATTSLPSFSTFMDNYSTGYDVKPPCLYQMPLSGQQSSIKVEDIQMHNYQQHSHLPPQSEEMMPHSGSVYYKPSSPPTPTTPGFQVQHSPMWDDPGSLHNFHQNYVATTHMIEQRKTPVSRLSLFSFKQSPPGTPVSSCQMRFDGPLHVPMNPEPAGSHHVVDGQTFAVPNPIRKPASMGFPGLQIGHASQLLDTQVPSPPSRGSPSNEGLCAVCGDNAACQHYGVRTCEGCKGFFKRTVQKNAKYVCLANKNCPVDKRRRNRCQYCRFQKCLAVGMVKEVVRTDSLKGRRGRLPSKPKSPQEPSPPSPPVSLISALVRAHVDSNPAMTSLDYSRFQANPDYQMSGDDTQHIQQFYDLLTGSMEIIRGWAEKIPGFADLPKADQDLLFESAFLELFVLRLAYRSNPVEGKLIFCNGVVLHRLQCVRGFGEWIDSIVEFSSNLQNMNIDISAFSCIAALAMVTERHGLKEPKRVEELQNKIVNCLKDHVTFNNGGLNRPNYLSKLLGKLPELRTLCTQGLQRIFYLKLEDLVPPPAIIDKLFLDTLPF
Sequence of Oxysterols receptor LXR-beta (Homo sapiens) (P55055 whole entry, looked up, the tested form may be a part): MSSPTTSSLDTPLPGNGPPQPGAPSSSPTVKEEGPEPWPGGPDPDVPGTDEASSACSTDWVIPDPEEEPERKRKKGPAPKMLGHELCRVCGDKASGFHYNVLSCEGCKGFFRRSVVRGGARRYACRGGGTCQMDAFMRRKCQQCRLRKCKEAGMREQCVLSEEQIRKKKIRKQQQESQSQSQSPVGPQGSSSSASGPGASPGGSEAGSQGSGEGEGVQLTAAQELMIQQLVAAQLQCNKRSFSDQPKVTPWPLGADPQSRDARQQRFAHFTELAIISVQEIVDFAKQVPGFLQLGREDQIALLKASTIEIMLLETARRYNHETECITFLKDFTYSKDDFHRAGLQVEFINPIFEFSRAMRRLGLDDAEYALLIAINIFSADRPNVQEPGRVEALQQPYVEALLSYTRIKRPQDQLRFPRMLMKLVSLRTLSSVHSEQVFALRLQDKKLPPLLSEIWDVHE

Row | SMILES | outcome [1] | outcome [2] | outcome [3] | outcome [4] | outcome [5] | outcome [6] | outcome [7] | AC50 [3] | outcome [8] | AC50 [4]
1 | CCOCCOCCO | inactive | inactive | inactive | inactive |  |  |  |  |  | 
2 | CCCCCCCCCCCCCCCCO |  | inactive | inactive | inactive | inactive | inactive |  |  |  | 
3 | Cc1ccc(-c2cc(C(F)(F)F)nn2-c2ccc(S(N)(=O)=O)cc2)cc1 |  | inactive | inactive | inactive |  | inactive | inactive |  |  | 
4 | Oc1ccc(O)cc1 | inactive | inactive | inactive | inactive | inactive | inactive | inactive |  |  | 
5 | CO[C@@H]1COCC[C@@H]1N[C@@H]1CC[C@@](C(=O)N2CCc3ncc(C(F)(F)F)cc3C2)(C(C)C)C1 |  | inactive | inactive | inactive |  |  |  |  |  | 
6 | O=C1NC(=O)C(c2ccccc2)(c2ccccc2)N1 | inactive | inactive | inactive | inactive | inactive | inactive | inactive |  |  | 
7 | CCCC(=O)O |  | inactive | inactive | inactive | inactive |  | inactive |  |  | 
8 | CCCCOC(=O)CCCCC(=O)OCCCC | inactive | inactive | inactive | inactive | inactive | inactive | inactive |  |  | 
9 | CCC(C)N(C)C(=O)c1cc2ccccc2c(-c2ccccc2Cl)n1 (stereo not drawn) | inactive | inactive |  | inactive |  |  | inactive | 63 µM (active) |  | 
10 | O=NO | inactive | inactive | inactive | inactive | inactive | inactive | inactive |  |  | 
11 | CC1=C(C)S(=O)(=O)CCS1(=O)=O |  | inactive | inactive | inactive |  | inactive |  |  |  | 
12 | C/C=C/C=C/C(=O)O | inactive | inactive | inactive | inactive | inactive | inactive |  |  |  | 
13 | O=C1O[C@H]([C@H](O)CO)C(O)=C1O | inactive | inactive | inactive | inactive |  |  | inactive |  |  | 
14 | O=C(O)c1[nH]n(-c2ccc(S(=O)(=O)O)cc2)c(=O)c1N=Nc1ccc(S(=O)(=O)O)cc1 |  | inactive | inactive | inactive |  | inactive |  |  |  | 
15 | C/C=C/c1ccc(OC)cc1 |  | inactive | inactive | inactive | inactive |  |  |  |  | 
16 | O=C1c2c(O)cccc2Cc2cccc(O)c21 |  | inactive | inactive | inactive |  | inactive | inactive |  |  | 
17 | Cc1cn([C@H]2C=C[C@@H](CO)O2)c(=O)[nH]c1=O |  | inactive | inactive | inactive |  |  | inactive |  |  | 
18 | O=C1CCCCC1 | inactive | inactive | inactive | inactive | inactive | inactive | inactive |  |  | 
19 | Cc1occc(=O)c1O |  | inactive | inactive | inactive | inactive |  |  |  |  | 
20 | CC(C)(C)c1ccccc1 | inactive | inactive | inactive | inactive |  | inactive | inactive |  |  | 
21 | COC(=O)[C@H]1[C@H]2C[C@@H]3c4[nH]c5cc(OC)ccc5c4CCN3C[C@H]2C[C@@H](OC(=O)c2cc(OC)c(OC)c(OC)c2)[C@@H]1OC | inactive | inactive | inactive | inactive |  | inactive |  |  |  | 
22 | Cc1cc(SC2=C(O)C[C@@](CCc3ccc(N)cc3)(C(C)C)OC2=O)c(C(C)(C)C)cc1CO | inactive | inactive | inactive | inactive |  |  |  |  | inactive | 
23 | CC(=O)O | inactive | inactive | inactive | inactive |  | inactive | inactive |  |  | 
24 | Oc1ccccc1O | inactive | inactive | inactive | inactive |  |  | inactive |  |  | 
25 | CCCCCCCCCCCCCCOS(=O)(=O)O |  | inactive | inactive | inactive |  | inactive | inactive |  |  | 
26 | O=C1OC(c2ccc(O)cc2)(c2ccc(O)cc2)c2ccccc21 |  | inactive | inactive |  |  |  |  |  |  | 22.8 µM (active)
27 | CC1(C)C(=O)NC(=O)N1CO |  | inactive | inactive | inactive | inactive |  | inactive |  |  | 
